Experimental data as given in article PMC5540273 (PLoS ONE, 2017).

Columns and labels:
Conditions in all cases: concentration: 1 μM, replicates: in singlicate; n = 1
LKB1 = system: T1, LKB1
T1 construct: gene STK11

LOK = system: T2, LOK
T2 construct: gene STK10

LRRK2 = system: LRRK2
LTK = system: LTK
LYN = system: LYN
LZK = system: T3, LZK
T3 construct: gene MAP3K13

MAK = system: MAK
MAP3K15 = system: MAP3K15
MAP3K1 = system: MAP3K1
MAP3K2 = system: MAP3K2
MAP3K3 = system: MAP3K3
MAP3K4 = system: MAP3K4
MAP4K2 = system: MAP4K2
MAP4K3 = system: MAP4K3
MAP4K4 = system: MAP4K4
MAP4K5 = system: MAP4K5
MAPKAPK2 = system: MAPKAPK2
MAPKAPK5 = system: MAPKAPK5
MARK1 = system: MARK1
MARK2 = system: MARK2
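Further: KINOMEscan kinase panel screen.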

Clc1cccc(-c2nc(Nc3ccncc3)c3ccccc3n2)c1 [GW873004]
%Inh (LKB1): 28%
%Inh (LOK): 59%
%Inh (LRRK2): 0%
%Inh (LTK): 6%
%Inh (LYN): 0%
%Inh (LZK): 0%
%Inh (MAK): 0%
%Inh (MAP3K15): 0%
%Inh (MAP3K1): 0%
%Inh (MAP3K2): 0%
%Inh (MAP3K3): 20%
%Inh (MAP3K4): 23%
%Inh (MAP4K2): 0%
%Inh (MAP4K3): 0%
%Inh (MAP4K4): 17%
%Inh (MAP4K5): 3%
%Inh (MAPKAPK2): 0%
%Inh (MAPKAPK5): 0%
%Inh (MARK1): 0%
%Inh (MARK2): 0%

NC(=O)c1sc(-n2cnc3ccccc32)cc1OCc1ccccc1F [GSK1024306]
%Inh (LKB1): 0%
%Inh (LOK): 63%
%Inh (LRRK2): 29%
%Inh (LTK): 5%
%Inh (LYN): 0%
%Inh (LZK): 27%
%Inh (MAK): 13%
%Inh (MAP3K15): 0%
%Inh (MAP3K1): 59%
%Inh (MAP3K2): 0%
%Inh (MAP3K3): 0%
%Inh (MAP3K4): 23%
%Inh (MAP4K2): 0%
%Inh (MAP4K3): 0%
%Inh (MAP4K4): 8%
%Inh (MAP4K5): 21%
%Inh (MAPKAPK2): 0%
%Inh (MAPKAPK5): 0%
%Inh (MARK1): 0%
%Inh (MARK2): 0%

Cl.Cn1ccc(-c2cccc(Nc3ccnc4cc(-c5nccs5)ccc34)c2)n1 [GW525701]
%Inh (LKB1): 0%
%Inh (LOK): 72%
%Inh (LRRK2): 0%
%Inh (LTK): 0%
%Inh (LYN): 0%
%Inh (LZK): 48%
%Inh (MAK): 0%
%Inh (MAP3K15): 0%
%Inh (MAP3K1): 10%
%Inh (MAP3K2): 0%
%Inh (MAP3K3): 0%
%Inh (MAP3K4): 10%
%Inh (MAP4K2): 14%
%Inh (MAP4K3): 0%
%Inh (MAP4K4): 20%
%Inh (MAP4K5): 0%
%Inh (MAPKAPK2): 21%
%Inh (MAPKAPK5): 0%
%Inh (MARK1): 28%
%Inh (MARK2): 100%

Nc1nc(-c2ccc3c(N)n[nH]c3c2)cc(N2CCCCC2)n1 [GSK2228768]
%Inh (LKB1): 0%
%Inh (LOK): 0%
%Inh (LRRK2): 0%
%Inh (LTK): 0%
%Inh (LYN): 0%
%Inh (LZK): 0%
%Inh (MAK): 17%
%Inh (MAP3K15): 0%
%Inh (MAP3K1): 0%
%Inh (MAP3K2): 0%
%Inh (MAP3K3): 0%
%Inh (MAP3K4): 2%
%Inh (MAP4K2): 0%
%Inh (MAP4K3): 0%
%Inh (MAP4K4): 0%
%Inh (MAP4K5): 0%
%Inh (MAPKAPK2): 3%
%Inh (MAPKAPK5): 0%
%Inh (MARK1): 0%
%Inh (MARK2): 0%

COc1cc2ncnc(Nc3ccc(OCc4ccccc4Br)c(Cl)c3)c2cc1OC.Cl [GI261590]
%Inh (LKB1): 0%
%Inh (LOK): 96.6%
%Inh (LRRK2): 0%
%Inh (LTK): 14%
%Inh (LYN): 30%
%Inh (LZK): 10%
%Inh (MAK): 33%
%Inh (MAP3K15): 0%
%Inh (MAP3K1): 4%
%Inh (MAP3K2): 0%
%Inh (MAP3K3): 0%
%Inh (MAP3K4): 0%
%Inh (MAP4K2): 0%
%Inh (MAP4K3): 11%
%Inh (MAP4K4): 0%
%Inh (MAP4K5): 17%
%Inh (MAPKAPK2): 15%
%Inh (MAPKAPK5): 0%
%Inh (MARK1): 29%
%Inh (MARK2): 0%

Nc1nc(-c2cccnc2)c(-c2ccnc3ccccc23)s1 [GW684083]
%Inh (LKB1): 15%
%Inh (LOK): 0%
%Inh (LRRK2): 0%
%Inh (LTK): 0%
%Inh (LYN): 72%
%Inh (LZK): 14%
%Inh (MAK): 10%
%Inh (MAP3K15): 0%
%Inh (MAP3K1): 6%
%Inh (MAP3K2): 0%
%Inh (MAP3K3): 0%
%Inh (MAP3K4): 0%
%Inh (MAP4K2): 0%
%Inh (MAP4K3): 0%
%Inh (MAP4K4): 16%
%Inh (MAP4K5): 0%
%Inh (MAPKAPK2): 14%
%Inh (MAPKAPK5): 0%
%Inh (MARK1): 0%
%Inh (MARK2): 0%

FC(F)(F)c1ccc(-c2cc(-c3c[nH]nc3-c3ccccn3)ccn2)cc1 [GW599550]
%Inh (LKB1): 12%
%Inh (LOK): 0%
%Inh (LRRK2): 7%
%Inh (LTK): 21%
%Inh (LYN): 0%
%Inh (LZK): 29%
%Inh (MAK): 11%
%Inh (MAP3K15): 0%
%Inh (MAP3K1): 5%
%Inh (MAP3K2): 0%
%Inh (MAP3K3): 0%
%Inh (MAP3K4): 0%
%Inh (MAP4K2): 0%
%Inh (MAP4K3): 0%
%Inh (MAP4K4): 60%
%Inh (MAP4K5): 8%
%Inh (MAPKAPK2): 28%
%Inh (MAPKAPK5): 0%
%Inh (MARK1): 0%
%Inh (MARK2): 0%

Cc1ccc(C)c(NC(=O)NCCNc2ccnc(Nc3ccc(F)cc3)n2)c1 [GSK1379878]
%Inh (LKB1): 14%
%Inh (LOK): 0%
%Inh (LRRK2): 0%
%Inh (LTK): 0%
%Inh (LYN): 0%
%Inh (LZK): 0%
%Inh (MAK): 22%
%Inh (MAP3K15): 0%
%Inh (MAP3K1): 0%
%Inh (MAP3K2): 0%
%Inh (MAP3K3): 0%
%Inh (MAP3K4): 0%
%Inh (MAP4K2): 0%
%Inh (MAP4K3): 0%
%Inh (MAP4K4): 0%
%Inh (MAP4K5): 0%
%Inh (MAPKAPK2): 0%
%Inh (MAPKAPK5): 0%
%Inh (MARK1): 0%
%Inh (MARK2): 0%

CSc1ccc(NC2=C(c3ccccc3Cl)C(=O)NC2=O)cc1 [SB-342411]
%Inh (LKB1): 12%
%Inh (LOK): 2%
%Inh (LRRK2): 0%
%Inh (LTK): 7%
%Inh (LYN): 0%
%Inh (LZK): 0%
%Inh (MAK): 0%
%Inh (MAP3K15): 0%
%Inh (MAP3K1): 14%
%Inh (MAP3K2): 0%
%Inh (MAP3K3): 0%
%Inh (MAP3K4): 30%
%Inh (MAP4K2): 0%
%Inh (MAP4K3): 10%
%Inh (MAP4K4): 2%
%Inh (MAP4K5): 6%
%Inh (MAPKAPK2): 3%
%Inh (MAPKAPK5): 1%
%Inh (MARK1): 3%
%Inh (MARK2): 0%

OCCOCCn1ccc2ncnc(Nc3ccc(Oc4cccc(Cl)c4)c(Cl)c3)c21
%Inh (LKB1): 24%
%Inh (LOK): 74%
%Inh (LRRK2): 0%
%Inh (LTK): 0%
%Inh (LYN): 19%
%Inh (LZK): 0%
%Inh (MAK): 0%
%Inh (MAP3K15): 0%
%Inh (MAP3K1): 0%
%Inh (MAP3K2): 0%
%Inh (MAP3K3): 0%
%Inh (MAP3K4): 0%
%Inh (MAP4K2): 0%
%Inh (MAP4K3): 0%
%Inh (MAP4K4): 0%
%Inh (MAP4K5): 0%
%Inh (MAPKAPK2): 0%
%Inh (MAPKAPK5): 0%
%Inh (MARK1): 25%
%Inh (MARK2): 0%
